Compounds with a hit are over-represented: about 8.1% of the library has one in this group of screens.
KB-V1 MDR tox – qHTS assay for MDR1-selective chemotherapeutics: Primary screen using the drug-selected MDR subline cells KB-V1; KB-V1 MDR cells viability, CellTiter-Glo, 72 h; AID 1347076, 2019; Potency, µM (titrated, usually from 46.1 µM), hits mostly cytotoxic; hit rate 3.4% among 400,000; note: % is set by controls: 0 for no effect and ±100 for the full control effect; nearly all actives have a fitted effect of over 60% in size
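Cytotoxicity toward P-gp-expressing KB-V1 cells was determined as loss of CellTiter-Glo luminescence after 72 h at 37 degrees C. Compounds were tested in quantitative HTS format across a concentration range, with curves fitted to normalized data.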
SW480 rerep – A quantitative high throughput screen for small molecules that induce DNA re-replication in SW480 colon adenocarcinoma cells; SW480 DNA re-replication, Hoechst DNA content imaging, 48 h; Potency, µM (top dose mostly 46.1 µM), for the others: at the highest dose re-replication activation, actives largely listed as activators; hit rate 1.8% among 340,000; AID 624297, 2012; note: % of control where 0% means no effect; nearly all actives have a fitted effect of over 55% in size
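Image-based read-out: total Hoechst fluorescence of nuclei (405 nm excitation, 500-530 nm emission), with hits raising the fraction of high-intensity nuclei. SW480 colon cells incubated 48 hr with compounds at 37 C.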
ELG1 repair inh – qHTS screen for small molecules that inhibit ELG1-dependent DNA repair in human embryonic kidney (HEK293T) cells expressing luciferase-tagged ELG1; HEK293T ELG1-luciferase reporter, luminescence, 16 h; DNA damage induced by 5-fluorouridine; Potency, µM (series often up to 46.1 µM), inactives show at the top dose activity change, negative = inhibition, usual class: inhibitors; hit rate 2.3% among 330,000; note: % is set by controls: 0 for no effect and ±100 for the full control effect; nearly all actives have a fitted effect of over 55% in size
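Step one: seed 2,000 cells per well. Step two: pin-transfer compound or DMSO alongside 5-fluorouridine. Step three: incubate 16 hr, 37 °C, 5% CO2. Step four: add ONE-Glo, wait 30 min, read luminescence.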
MCF10A rerep – A quantitative high throughput screen for small molecules that induce DNA re-replication in MCF 10a normal breast cells; MCF 10A DNA re-replication, Hoechst nuclear intensity, 48 h; Potency, µM (top dose mostly 46.1 µM), inactives show at the top dose activity, positive = re-replication, most hits filed as activators; hit rate 2.9% among 350,000; note: % of control where 0% means no effect; nearly all actives have a fitted effect of over 50% in size
KB-3-1 tox – qHTS assay for MDR1-selective chemotherapeutics: Primary screen using the parental adenocarcinoma cell KB-3-1. KB-3-1 viability, CellTiter-Glo ATP luminescence, 72 h. Potency, µM (top dose mostly 46.1 µM), usual class: cytotoxic. hit rate 1.4% among 400,000; note: % is set by controls: 0 for no effect and ±100 for the full control effect; nearly all actives have a fitted effect of over 60% in size
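Here the drug-naive KB-3-1 line serves as comparator for MDR sub-line selectivity; cells received compound titrations, 72 h at 37 °C, then CellTiter-Glo readout.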
Starred values were filed as active, the others as inactive; i = inactive; ? = inconclusive; / = not tested or not shown; ! = not confirmed by another sample; [ ] = dose if it differs, or a comment. Calls come from the whole dose curve; as a rule, active = well fitted curve in the direction sought with a large enough effect; inconclusive = small, poorly fitted or top-dose-only effect, or another doubt; inactive = no such curve, though single readings can be large; an effect the other way counts as inactive or inconclusive. Potency is the fitted concentration of half-maximal effect.

SMILES	KB-V1 MDR tox	SW480 rerep	ELG1 repair inh	MCF10A rerep	KB-3-1 tox
NC(=O)NS(=O)(=O)c1ccc(N)cc1	/	4.5%	/	8.7%	/
COc1ccc(NC(=O)CN(C)CC(=O)Nc2ccccc2SC)cc1	20.6µM*	-1.3%	9.3%	-0.7%	i
COc1cccc(/C=C/C(=O)NCCc2ccc(OC)c(OC)c2)c1	?	-8.3%	-0.7%	1.4%	i
Cc1ccc(S(=O)(=O)N(CC(=O)Nc2cccnc2)c2cccc([N+](=O)[O-])c2)cc1	/	?	?	23.1µM*	/
COc1cc(Cn2c3ccc(NC(=O)CCc4ccc(O)cc4)cc3c(=O)n2C)ccc1F	i	/	/	/	5.8µM*
CC(=O)N1CCC2(CC1)CC(=O)c1cc(OCC(=O)N3CCCC3)ccc1O2	i	1.9%	9.4%	-5.0%	i
CCCCCCNC(=O)c1c(O)c2cccc3c2n(c1=O)CCC3	i	-6.0%	-0.5%	15.0%	i
NS(=O)(=O)c1ccc(CCNC(=O)c2ccc([N+](=O)[O-])s2)cc1	?	?	13µM*	18.6%	i
Cc1nc2ccccc2c2oc(C(=O)N3CC(C)CC(C)C3)cc12 (stereo unspecified)	i	4.2%	-1.7%	12.0%	i
O=C(O)[C@@H]1CC(O)CN1C(=O)CCc1c[nH]c2ccccc12 (stereo partly specified)	i	-2.9%	?	3.7%	i
Cc1ccc(S(=O)(=O)Cc2ccc(C(=O)N3CCN(Cc4ccccc4)CC3)o2)cc1	/	/	18.4µM*	/	/
COc1cc(/C=N/NC(=S)Nc2cccc(Cl)c2C)ccc1OCC(=O)N1CC(C)OC(C)C1 (stereo unspecified)	4.61µM*	2.6%	?	1.9%	i
COc1ccc(N2CCN(C(=O)CCNS(=O)(=O)c3ccc(Br)s3)CC2)cc1	13µM*	-4.8%	?	2.5%	?
CC(=O)c1ccc(N2CCN(c3ccc(C(F)(F)F)cn3)CC2)cc1	7.31µM*	-17.6%	-3.9%	-53.5%	?
CCN(CC)c1ccc2c(c1)oc(=O)c1c(Cl)cc(=O)oc12	?	9.2µM*	?	?	?
CCOc1ccccc1-n1c(CN2CCN(C(=O)c3ccco3)CC2)nc2ccccc2c1=O	?	24.0%	-26.4%	3.66µM*	i
NNc1nnc2c3cc(F)ccc3n(Cc3ccccc3)c2n1	i	?	9.2µM*	?	?
O=C(c1ccc2oc(CCCc3ccccc3)nc2c1)N1CCCC1	?	0.1%	?	-0.6%	i
CCC(=O)N1CCc2cc(S(=O)(=O)NC(C(=O)NCCc3cccc(C)c3)C(C)C)ccc21 (stereo unspecified)	i	/	/	/	i
BrC(=C\c1ccccc1)/C=N/n1cnnc1	?	22.8%	?	16.4µM*	i
CCOC(=O)COc1ccc2ccccc2c1/C=C/[N+](=O)[O-]	?	?	?	?	18.4µM*
CN1OC[C@@H]2CN(Cc3ccccc3)[C@H](c3cccc(-c4ccc(C#N)cc4)c3)C[C@@H]21	i	-18.4%[9.22 µM]	/	-14.1%	i
CCOc1ccc2c(c1)OC(c1ccc(C)cc1)(C(F)(F)F)NC2=O (stereo unspecified)	1.3µM*	?	?	1.46µM*	i
COC(=O)C1CCN(C(=O)c2ccc(Cl)c(S(=O)(=O)NCc3ccco3)c2)CC1	i	0.4%	-2.7%	-1.1%	i
Ic1ccc(Nc2nc(NCCN3CCOCC3)nc(N3CCOCC3)n2)cc1	i	/	/	/	i
SMILES	KB-V1 MDR tox	SW480 rerep	ELG1 repair inh	MCF10A rerep	KB-3-1 tox
CC1(C)CC(=O)C=C(c2n[nH]nc2C2CCCCC2)C1	i	/	/	/	i
COc1cccc(C(=O)Oc2c(CN3CCOCC3)cc(Cl)c3cccnc23)c1	7.31µM*	25.6%	18.4µM*	13.5%	?
O=C(NCc1cccc(Cl)c1)c1cccc(OC2CCN(C(=O)C3CC3)CC2)c1	?	-5.6%	?	?	23.1µM*
Cc1ccc(C(=O)CSc2nnnn2-c2ccccc2)o1	i	-23.7%	-2.8%	0.411µM*	i
CCOc1ccc(NC(=O)N2CCC(n3nnc4cc(C)ccc43)CC2)cc1	?	14.6µM*	?	14.6%	i
CC1CC(C)CN(CCOCCSc2ccc(Cl)cc2)C1 (stereo unspecified)	i	?	-25.1%	16.4µM*	i
COc1ccc(Nc2nc(N)nc(CCl)n2)cc1	?	3.26µM*	?	?	?
Cc1cc(C(=O)CN2C(=O)c3ccccc3S2(=O)=O)c(C)n1CC1CCCO1 (stereo unspecified)	i	-2.3%	5.17µM*	0.1%	i
Cn1c(=O)c2c(ncn2CCCc2ccccc2)n(C)c1=O	14.6µM*	-8.7%	?	-0.2%	?
Cc1oc(-c2ccc(Cl)cc2)nc1Cn1c(=O)cc(C)c2c(C)nn(-c3cccc(F)c3)c21	i	/	/	/	i
Cc1cccc(NC(=O)COC(=O)c2ccc(S(=O)(=O)N3CCCCCC3)cc2)c1	16.4µM*	-2.2%	15.6%	16.8%	i
CCCc1ccc(OC(=O)CSc2nnc(-c3cccs3)o2)cc1	i	/	/	/	i
O=C(Nc1ccccc1Cl)c1ccc([N+](=O)[O-])o1	i	7.31µM*	?	13µM*	23.1µM*
CCCNC(=O)c1ccc(C2SCC(=O)N2Cc2ccccc2)cc1 (stereo unspecified)	i	3.2%	-2.1%	21.9%	i
CC(=O)c1ccc(N2CCN(C(=O)/C=C/c3ccc(S(=O)(=O)NCc4ccco4)cc3)CC2)cc1	i	1.8%	7.3µM*	1.4%	i
Cc1ccc(C(=O)CSc2nc(N)cc(=O)[nH]2)cc1C	i	-3.5%	-2.0%	-7.7%	i
N#Cc1nc(-c2ccc(COc3ccccc3)o2)oc1NCc1cccnc1	?	/	/	/	i
COc1ccc(CN(C)C(=O)Cc2ccc(S(=O)(=O)N3CCOCC3)s2)cc1OC	i	-0.2%	-3.7%	10.2%	i
COc1cc(OC)c(OC)cc1CNC(=O)c1ccc(S(=O)(=O)N2CCCCC2)cc1	7.31µM*	2.9%	-16.1%	1.3%	i
Cc1cc(NS(=O)(=O)c2ccc3c(c2)CCC(=O)N3)ccc1F	i	/	/	/	i

Screening data: PubChem BioAssay, National Center for Advancing Translational Sciences (NCATS)
